SMILES strings stand for the structures. Out of some 5,500 compounds screened, about 2,000 (36%) were called active. Not shown: some 18% with an inconclusive outcome. The list shows a part of the results. Values without a mark were called inactive. No stated cut-off is given here; in the data, active means normalized growth mostly below about 0.91 (no sharp cut-off); inconclusive means no clear call, values can overlap the other calls; inactive means mostly above about 0.92.

The assay in a line: chemical genetic growth profiling, strain panel (AID 1159580).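 Further: tested at 20 µM; growth read once vehicle control cultures reached saturation at 30 °C; 1 = growth at the plate median or of vehicle wells.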 The conditions noted are these: S. cerevisiae deletion strains, growth OD.

With `O=C(O)c1cc[c]([Hg][Cl])cc1`, the normalized growth reads like this: (locus YAL040C, strain CLN3, stronger effect = lower value) 0.825 (active); (locus YCL061C, strain MRC1 (second series), stronger effect = lower value) 1.01; (locus YDR150W, strain NUM1, stronger effect = lower value) 1; (locus YDR363W, strain ESC2, stronger effect = lower value) 0.943; (locus YER002W, strain NOP16, stronger effect = lower value) 0.757 (active); (locus YGR078C, strain PAC10, stronger effect = lower value) 0.339 (active). Besides, the normalized growth was 0.981 (locus YMR307W, strain GAS1, stronger effect = lower value); 0.955 (locus YNL128W, strain TEP1, stronger effect = lower value); 0.918 (locus YNL175C, strain NOP13, stronger effect = lower value); 0.731 (active) (locus YNL197C, strain WHI3, stronger effect = lower value); 0.948 (locus YNL224C, strain SQS1, stronger effect = lower value); 1.01 (locus YNL322C, strain KRE1, stronger effect = lower value). Moreover, the normalized growth reads like this: (locus YOR083W, strain WHI5 (second series), stronger effect = lower value) 0.77 (active); (locus YPL055C, strain LGE1, stronger effect = lower value) 0.961.

The values are drawn from PubChem BioAssay AID1159580 (chemical genetic matrix, 2015).
